A549 viability: kills or reduces viability of A549 cells in Nrf2 counter-screen; A549 ARE-Fluc cells, CellTiter-Fluor viability, 18-24 h; Potency, µM (series often up to 46 µM), hits mostly inhibitors; 390,000 tested, 0.16% active; AID 504648
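A549 ARE_Fluc cells in 5% FBS OPTI-MEM were exposed to compounds in concentration-response for 18-24 h at 37 deg C. Viability was read by CellTiter-Fluor fluorescence (Ex 405/Em 525) after 30 min, before the luciferase read.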
Nrf2 block: Nrf2 pathway inhibition; A549 ARE-Fluc reporter, luciferase luminescence, 18-24 h; Potency, µM (series often up to 46 µM), usual class: inhibitors; 360,000 tested, 2.1% active; also: nearly all actives have a fitted effect of over 60% in size
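A549 ARE_Fluc cells (5000/well, 5% FBS OPTI-MEM) pre-incubated 2 h, then treated with compounds 18-24 h at 37C/5% CO2 in concentration-response. CellTiter-Fluor viability read first; BugLite luciferase luminescence after 15 min at room temperature gives Nrf2 activity.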
Nrf2 ARE act: activates Nrf2 signaling | AID 624171 | 410,000 tested, 0.31% active | Potency, µM (series often up to 46.1 µM), usual class: activators | AREc32 ARE-luciferase reporter (MCF7-derived line), luminescence, 24 h; also: nearly all actives have a fitted effect of over 65% in size
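Nrf2 activation is followed as ARE-luciferase induction in the AREc32 line after one day of compound treatment; luminescence is read with Steady-Glo.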
HepG2 tox: HepG2 cytotoxicity, counter-screen for TGF-b inhibitors. HepG2 CAGA-GFP viability, ATP luminescence, 18 h. Potency, µM (doses to about 46.1 µM), actives largely listed as cytotoxic. 410,000 tested, 0.76% active. AID 588856
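HepG2 CAGA-GFP cells (1000/well, DMEM with 1% FBS) received compound, then TGF-beta at 500 pg/mL final, and were incubated 18 hours at 37 degrees C. Viability was read by CellTiter-Glo luminescence. Media-only wells were set as complete cell-killing and DMSO as no toxicity.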
TGFb inhibitor: inhibitors of TGF-b signaling; HepG2 CAGA-GFP TGF-b/SMAD3 reporter, GFP fluorescence, 18 h; TGF-beta stimulated, 500 pg/mL final; Potency, µM (top dose mostly 46.1 µM), most hits filed as inhibitors; 410,000 tested, 1.2% active; also: nearly all actives have a fitted effect of over 65% in size
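HEPG2 CAGA-GFP reporter cells (1000/well, DMEM with 1% FBS) received compounds, then recombinant TGF-beta at 500 pg/mL final for 18 hours at 37 degrees C. Per-cell GFP summed per well was normalised to unstimulated and stimulated DMSO controls before curve fitting.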
A number is an active result; i = inactive; ? = inconclusive; nt = no result shown; ! = a repeat was not active; [ ] = dose if it differs, or a comment. In the library only some 3.6% were active in any assay of this set; here they are far more common. Calls follow the shape of the dose curve; as a rule, active = well fitted curve in the direction sought with a large enough effect; inconclusive = small, poorly fitted or top-dose-only effect, or another doubt; inactive = no such curve, though single readings can be large; an effect the other way counts as inactive or inconclusive.

SMILES	A549 viability	Nrf2 block	Nrf2 ARE act	HepG2 tox	TGFb inhibitor
CCOC(=O)CC(NS(=O)(=O)c1ccc2[nH]c3c(c2c1)CCCC3)c1ccccc1Cl (configuration not stated)	?	?	i	i	20µM
O=C(OCn1ncc(Br)c(Br)c1=O)c1ccc(F)cc1	?	?	?	10µM	11µM
O=S(=O)(c1ccccc1)c1nc(-c2ccc(F)cc2)oc1N1CCCCCC1	i	26µM	i	i	?
Cc1ccccc1NC(=O)C(C)OC(=O)C1CCCO1 (configuration not stated)	nt	nt	i	i	i
CCC(CC)C(=O)Nc1ccc(OCc2cc(=O)n3ccsc3n2)cc1	i	i	i	i	i
COc1ccc(Nc2c(-c3cccc(O)c3)nc3cnccn23)cc1	i	i[9.27 µM]	i	i	6.3µM
Cc1ccc(-n2c(-c3cccc(C)c3)nc3c(cnn3-c3ccccc3)c2=O)cc1	i	i	i	i	i
COc1ccccc1CNC(=O)c1[nH]c(C)c(C(C)=O)c1C	i	i	i	i	i
Cc1ccc(F)c(CNC(=O)C2CCC(=O)N(CCCN3CCCC3=O)C2)c1F (configuration not stated)	i	i	i	i	i
CCN(CCn1cccn1)Cc1nc(-c2ccc(OC)cc2)no1	i	i	i	i	i
O=[N+]([O-])c1ccc(C[n+]2ccccc2)cc1	i	20.6µM	i	i	i
COc1ccccc1-c1c(C)nn2c(N3CCN(Cc4ccccc4)CC3)cc(C)nc12	i	23µM	i	i	?
C=CCn1c(-c2c[nH]c3ccccc23)n[nH]c1=S	i	i	i	i	i
CC[n+]1c(/C=C/c2ccc(N(C)C)cc2)ccc2ccccc21	20.6µM	8.2µM	i	i	3.55µM
Cc1ccc(NC(=O)c2ccco2)c([N+](=O)[O-])c1	i	i	11µM	i	i
CC(=O)c1cccc(NC(=O)c2ccco2)c1	i	i	i	i	i
Cc1ccc(Cl)cc1NC(=O)C[n+]1ccc(Cc2ccc([N+](=O)[O-])cc2)cc1	i	?	i	i	i
Cc1ccc(NS(=O)(=O)c2ccc(/C=C/C(=O)O)cc2)cc1Cl	i	i	i	i	i
CN1CCN(c2ccc(NC(=O)COc3cccc4ccccc34)cc2)CC1	i	i	i	i	i
COc1ccc2nc(NC(=O)C3CC(=O)N(c4ccc5c(c4)OCCO5)C3)sc2c1 (configuration not stated)	i	?	i	i	i
COc1ccc(S(=O)(=O)N2CCC(C(=O)Nc3ccc4c(c3)OCCO4)CC2)cc1OC	i	21µM	i	i	i
Cc1cccc(Nc2nc(N)nc(CCl)n2)c1C	?	10µM	i	i	14µM
CCOc1c(OC(C)=O)ccc(/C=C/c2ccc3cccc(OC(C)=O)c3n2)c1[N+](=O)[O-]	i	i	?	i	13µM
CCCCCN=Cc1c(C)[nH]n(-c2nc3ccccc3s2)c1=O	i	?	i	1.41µM	i
Cc1cc([N+](=O)[O-])ccc1NCc1ccccc1	?	18.4µM	i	i	i
SMILES	A549 viability	Nrf2 block	Nrf2 ARE act	HepG2 tox	TGFb inhibitor
COc1cccc2sc(Nc3nnc(-c4ccc(F)cc4)o3)nc12	i	i	i	13µM	i
CCOC(=O)COc1ccccc1C1C(C(=O)OC)=C(C)NC2=C1C(=O)c1ccccc12 (configuration not stated)	i	i	i	i	16µM
COc1cc(S(=O)(=O)N(Cc2ccco2)C2CCCC2)ccc1-n1cnnn1	?	i	i	i	i
COc1ccc(Cc2nn3c(-c4ccccc4Br)nnc3s2)cc1	i	16µM	i	i	i
COc1ccc(OC)c(Nc2nc(NCCCN(C)C)nc(N)c2[N+](=O)[O-])c1	i	?	i	16µM	?
COc1ccc(-c2noc(CCCC(=O)NC3CCCCC3)n2)cc1	i	20.6µM	i	i	i
Cc1sc2ncnc(N3CCC(C(=O)Nc4ccc(S(N)(=O)=O)cc4)CC3)c2c1C	i	?	i	i	i
COc1cc(/C=C/C(=O)Oc2coc(CSc3ncccn3)cc2=O)cc(OC)c1OC	i	i	i	i	i
Cc1ccc([C@@H]2CC=C(C(=O)O)[C@H](c3ccc(C(C)(C)C)cc3)N2S(=O)(=O)c2ccc(C)cc2)cc1	i	18µM	i	i	?
Cc1cc(C)cc(NC(=O)c2nnn(Cc3cc(C)ccc3C)c2N)c1	i	?	i	i	?
Cc1ccc(C)c(NC(=S)NC(NC(=O)Cc2cccc3ccccc23)C(Cl)(Cl)Cl)c1 (configuration not stated)	21µM	21µM	i	2.8µM	3.5µM
COc1ccc(NC(=O)C(NC(=O)/C=C\c2ccc3c(c2)OCO3)c2ccc(OC)cc2)cc1 (configuration not stated)	i	i[9.27 µM]	i	i	i
c1ccc(-c2n[nH]c(-c3ccccn3)n2)cc1	i	?	i	i	i
Cc1c(N=Nc2c(-c3ccc([N+](=O)[O-])cc3)[nH]n(C(N)=S)c2=O)cccc1[N+](=O)[O-]	?	18µM	i	i	8.9µM
CC(C)Oc1ccc(OCCSc2nc3ccccc3n2CC(=O)O)cc1	i	i	i	i	i
O=C(Nc1cc(SCCO)cc([N+](=O)[O-])c1)c1ccco1	i	i	?	i	i
O=c1c(=O)n(-c2cccc(Cl)c2)ccn1Cc1cccc(F)c1	i	i	i	i	i
CC(C)CNC(=O)CC(=O)N/N=C/c1ccc(F)cc1	i	i	i	i	i
CSc1nc(C)c(Cl)c(C)c1C#N	i	i	i	i	i
O=C(Nc1ccccc1)c1[nH]ncc1[N+](=O)[O-]	i	?	i	i	i
Cc1nn(-c2ccccc2)c(Cl)c1/C=N/O	i	i	i	i	i
